The results in this text go back to PubChem BioAssay (NCI).

This is part of a sample that, as a whole, favours compounds with a hit. Of some 79,000 tested, about 15% had one in any assay. Activity calls are given as the source filed them. Rule as the data show it: active = growth inhibition above about 70%; inactive = the rest.

The first test can be described thus: NCI Yeast Anticancer Drug Screen. Data for the rad50 strain (AID 155).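 Also: 0% = growth of vehicle-only cultures of the same strain.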 The conditions noted are these: S. cerevisiae rad50 strain growth inhibition; at 50.0 µM; active compounds read high. In a few lines:
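A DNA repair-deficient yeast mutant serves as the test organism; compound-induced growth inhibition is calculated against vehicle-treated cells.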
`CCC(c1ccc(OC)cc1)C(O)(CC)c1ccc(OC)cc1` (stereo not given): the growth inhibition is 99% (active).
Still for that read-out and setting: next, `Cc1c(Cl)c(S(N)(=O)=O)cc2c1NC=NS2(=O)=O`: 7.45% (inactive).
As to `CCCCCCCCNc1ncnc2c1cnn2C`, the growth inhibition is 48.6% (inactive).
Same read-out and setting: next, `Cc1cc(N)c(C)c2c1[nH]c1ccc(Br)cc12`: 54.1% (inactive); `C(=C\c1cnnc2ccccc12)/c1ccco1`: 58.2% (inactive).
Still for that read-out and setting: the figure for `Cc1cc(N(CCCCl)CCCCl)ccc1C=Nc1cccc(Cl)c1` is 79% (active); for `CCC[CH2][Sn]([CH2]CCC)([O]C(=O)c1cc(F)ccc1F)[O]C(=O)c1cc(F)ccc1F` it is 84.1% (active).
Same read-out and setting: next, `O=[N+]([O-])c1ccc(N2N=NC(CN3CCOCC3)C2N2CCOCC2)cc1` (stereo not given): 77.5% (active); `O=CC(I)=C(c1ccccc1)c1ccccc1`: 88.8% (active).
Turning to `CCC/C(=N\O)S(=O)(=O)c1ccc(NN=O)nc1`, the growth inhibition is -22.1% (inactive).
On the same count and under the same terms, next, `COc1cc(Cc2n[nH]c(=S)n2-c2ccccc2)c(S(N)(=O)=O)cc1OC`: 10.1% (inactive); `CC(=O)Nc1ccc(C(C)(C)c2ccc(C)cc2)cc1`: -4.5% (inactive); `CC(C)=NOc1ccc([N+](=O)[O-])cc1[N+](=O)[O-]`: 89.9% (active).
Regarding `CC(=O)Nc1ccc2c(c1)C(S)c1ccccc1-2` (stereo not given), the growth inhibition is 52% (inactive).
Same read-out and setting: next, `CCN1CC(=O)N(C)C1=S`: 84.7% (active); `[O-][n+]1c(-c2ccccc2)c(Cl)c(-c2ccccc2)n1O`: 86.3% (active).
On the same count and under the same terms, the figure for `CCCCCCCCCCCCCCCCN(C)c1ccc(S(=O)(=O)O)cc1[N+](=O)[O-]` is 85.5% (active); for `Cc1ccc2c(c1)-c1c(c3c(c4c1-c1cc(C)ccc1CC4)C(=O)OC3=O)CC2` it is 43.9% (inactive).
In the case of `C[N+](C)(CCO)Cc1ccccc1`, the growth inhibition was -19.4% (inactive).
On the same count and under the same terms, next, `CCOC(=O)C(C)(C)Oc1ccc2c(=O)cc(-c3ccccc3)oc2c1`: 85.5% (active); `CS(=O)c1cc(=O)c2ccccc2s1` (stereo not given): 98.2% (active); `COC(=O)c1c[nH]c2ccc(Br)cc12`: 30.9% (inactive).
As for `CCCCN1C(=O)C(=O)N(c2ccccc2)C1=O`, the growth inhibition was 18.2% (inactive).
Still for that read-out and setting: the figure for `Cc1cc(N)c2cc(OCCOc3ccc4nc(C)cc(N)c4c3)ccc2n1` is 97.5% (active).
The same measure, in the same setting: next, `Cc1c2c(c(C)c3c4c(oc13)CCCC4)C=NCC2`: 69.7% (inactive); `CCCC(c1ccc(O)cc1)c1ccc(O)cc1`: 99.5% (active); `CC(C)=NNc1ncnc2nc[nH]c12`: 12.5% (inactive).
The same measure, in the same setting: the figure for `Clc1ccc(C2=Nc3ccccc3SC(c3ccc(Cl)c(Cl)c3)C2)c(Cl)c1` (stereo not given) is 64.2% (inactive).
`N#Cc1c(Cl)nsc1-c1ccc([N+](=O)[O-])cc1`: the growth inhibition is 91.2% (active).
Same read-out and setting: the figure for `C=CCSc1nc2ccccc2c(=O)n1Cc1ccco1` is -7.25% (inactive); for `COC(=O)CSc1nc2[nH]c(SC)c(C(N)=O)c2c(=O)n1-c1ccccc1` it is 2.35% (inactive).
The same measure, in the same setting: next, `Cc1cc2oc3c(ccc(=O)n3C)c(=O)c2c(C)c1Cl`: 53.7% (inactive).
On the same count and under the same terms, next, `CC(=O)SC1C(=O)N(C)C(SC(C)=O)C(=O)N1C` (stereo not given): 95.8% (active); `CCCCCCCCCCCCCCCCOCC(Cl)COP(=O)(O)OP(=O)(O)OCC1OC(n2cc(C)c(=O)[nH]c2=O)CC1O` (stereo not given): 86% (active); `CCCCCCCCCCNC(=O)CBr`: 83.7% (active).
With `O=Cc1c(Cn2ccnc2)c2cc([N+](=O)[O-])ccc2n1Cc1ccccc1`, the growth inhibition is 62.5% (inactive).
Same read-out and setting: next, `C=C(C)C1CC2=C(O1)C(=O)c1ccccc1C2=O` (stereo not given): 91.9% (active); `CC(C)C1=CC2=CCC3C(C)(C(=O)O)CCCC3(C)C2CC1` (stereo not given) (tested in a mixture with another compound): 75.5% (active).
Same read-out and setting: next, `ClCC1CSC2(CCCCC2)O1` (stereo not given): 21.5% (inactive).
For `Oc1cccc2ccc(SSc3ccc4cccc(O)c4n3)nc12`, the growth inhibition is 92.2% (active).

Another test can be described thus: NCI Yeast Anticancer Drug Screen. Data for the mec2-1 strain (AID 157). The conditions noted are these: S. cerevisiae mec2-1 strain, at 5.0 µM (retest, dose inferred, filed as 0.5), active compounds read high. Put shortly:
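mec2-1 yeast strain, carrying an alteration in DNA damage repair or cell cycle control, was exposed to compounds; growth inhibition was measured relative to vehicle-treated controls.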
As to `CCC(c1ccc(OC)cc1)C(O)(CC)c1ccc(OC)cc1` (stereo not given), the growth inhibition is -7% (inactive).
For the compound `Cc1c(Cl)c(S(N)(=O)=O)cc2c1NC=NS2(=O)=O`, the growth inhibition was -1% (inactive).
Still for that read-out and setting: the figure for `CCCCCCCCNc1ncnc2c1cnn2C` is 4% (inactive); for `Cc1cc(N)c(C)c2c1[nH]c1ccc(Br)cc12` it is -3% (inactive).
Still for that read-out and setting: the figure for `C(=C\c1cnnc2ccccc12)/c1ccco1` is 5% (inactive); for `Cc1cc(N(CCCCl)CCCCl)ccc1C=Nc1cccc(Cl)c1` it is -7% (inactive).
Same read-out and setting: the figure for `CCC[CH2][Sn]([CH2]CCC)([O]C(=O)c1cc(F)ccc1F)[O]C(=O)c1cc(F)ccc1F` is 25% (inactive).
`O=[N+]([O-])c1ccc(N2N=NC(CN3CCOCC3)C2N2CCOCC2)cc1` (stereo not given): the growth inhibition was 0% (inactive).
Still for that read-out and setting: the figure for `O=CC(I)=C(c1ccccc1)c1ccccc1` is 13% (inactive); for `CCC/C(=N\O)S(=O)(=O)c1ccc(NN=O)nc1` it is -20% (inactive); for `COc1cc(Cc2n[nH]c(=S)n2-c2ccccc2)c(S(N)(=O)=O)cc1OC` it is 1% (inactive).
Same read-out and setting: next, `CC(=O)Nc1ccc(C(C)(C)c2ccc(C)cc2)cc1`: 0% (inactive).
Same read-out and setting: the figure for `CC(C)=NOc1ccc([N+](=O)[O-])cc1[N+](=O)[O-]` is 11% (inactive); for `CC(=O)Nc1ccc2c(c1)C(S)c1ccccc1-2` (stereo not given) it is 9% (inactive); for `CCN1CC(=O)N(C)C1=S` it is -6% (inactive).
For the compound `[O-][n+]1c(-c2ccccc2)c(Cl)c(-c2ccccc2)n1O`, the growth inhibition is 0% (inactive).
Regarding `CCCCCCCCCCCCCCCCN(C)c1ccc(S(=O)(=O)O)cc1[N+](=O)[O-]`, the growth inhibition is 37% (inactive).
On the same count and under the same terms, the figure for `Cc1ccc2c(c1)-c1c(c3c(c4c1-c1cc(C)ccc1CC4)C(=O)OC3=O)CC2` is 10% (inactive); for `C[N+](C)(CCO)Cc1ccccc1` it is 1% (inactive).
On the same count and under the same terms, the figure for `CCOC(=O)C(C)(C)Oc1ccc2c(=O)cc(-c3ccccc3)oc2c1` is -28% (inactive); for `CS(=O)c1cc(=O)c2ccccc2s1` (stereo not given) it is -4% (inactive); for `COC(=O)c1c[nH]c2ccc(Br)cc12` it is 8% (inactive).
With `CCCCN1C(=O)C(=O)N(c2ccccc2)C1=O`, the growth inhibition is -7% (inactive).
Same read-out and setting: the figure for `Cc1cc(N)c2cc(OCCOc3ccc4nc(C)cc(N)c4c3)ccc2n1` is 69% (inactive); for `Cc1c2c(c(C)c3c4c(oc13)CCCC4)C=NCC2` it is 3% (inactive).
On to `CCCC(c1ccc(O)cc1)c1ccc(O)cc1`, for which the growth inhibition was -5% (inactive).
Consider `CC(C)=NNc1ncnc2nc[nH]c12`, for which the growth inhibition was -1% (inactive).
On the same count and under the same terms, next, `Clc1ccc(C2=Nc3ccccc3SC(c3ccc(Cl)c(Cl)c3)C2)c(Cl)c1` (stereo not given): 12% (inactive); `N#Cc1c(Cl)nsc1-c1ccc([N+](=O)[O-])cc1`: 7% (inactive); `C=CCSc1nc2ccccc2c(=O)n1Cc1ccco1`: 25% (inactive).
Regarding `COC(=O)CSc1nc2[nH]c(SC)c(C(N)=O)c2c(=O)n1-c1ccccc1`, the growth inhibition was -2% (inactive).
Still for that read-out and setting: the figure for `Cc1cc2oc3c(ccc(=O)n3C)c(=O)c2c(C)c1Cl` is 10% (inactive); for `CC(=O)SC1C(=O)N(C)C(SC(C)=O)C(=O)N1C` (stereo not given) it is -5% (inactive); for `CCCCCCCCCCCCCCCCOCC(Cl)COP(=O)(O)OP(=O)(O)OCC1OC(n2cc(C)c(=O)[nH]c2=O)CC1O` (stereo not given) it is 30% (inactive).
On to `CCCCCCCCCCNC(=O)CBr`, for which the growth inhibition is -2% (inactive).
As to `O=Cc1c(Cn2ccnc2)c2cc([N+](=O)[O-])ccc2n1Cc1ccccc1`, the growth inhibition was 4% (inactive).
Still for that read-out and setting: the figure for `C=C(C)C1CC2=C(O1)C(=O)c1ccccc1C2=O` (stereo not given) is 0% (inactive).
On the same count and under the same terms, the figure for `CC(C)C1=CC2=CCC3C(C)(C(=O)O)CCCC3(C)C2CC1` (stereo not given) (tested in a mixture with another compound) is -16% (inactive).
The same measure, in the same setting: the figure for `ClCC1CSC2(CCCCC2)O1` (stereo not given) is 10% (inactive).
For the compound `Oc1cccc2ccc(SSc3ccc4cccc(O)c4n3)nc12`, the growth inhibition is 100% (active).
